Assay results from PubChem BioAssay AID2685 (National Center for Advancing Translational Sciences (NCATS), 2010).
Out of some 320,000 compounds screened, about 2,100 (0.66%) were called active. Inconclusive results (about 53%) are left out. The sample holds actives, similar compounds and a random draw of the others, so the mix is not that of the screen. Calls come from the whole dose curve; as a rule, active = well fitted inhibition curve with a large enough effect in the signal ratio, with a control signal flat (not every such curve was filed as active); inconclusive = small, poorly fitted or top-dose-only effect, or effect the other way, or a change in a side signal; inactive = flat fitted curve, though single readings scatter; the % refers to the signal ratio.

Assay: qHTS Assay for Lipid Storage Modulators in Drosophila S3 Cells;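 for cell number change: cells counted by Cell Tracker Red CMTPX staining in the red channel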; for lipid storage change, negative = inhibition: % is set by controls: 0 for no effect and ±100 for the full control effect
Settings: BODIPY lipid droplet fluorescence, 18-24 h, cells fed with added oleic acid; cell number change: measured here: cell count max response; series mostly up to 46.1 µM; lipid storage change, negative = inhibition: at the top concentration
Summary of the method: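 Laser-scanning cytometry quantifies lipid droplet accumulation (500–530 nm total intensity; droplet/cell object ratio) in oleic acid-fed (400 uM added) Drosophila S3 cells treated with a concentration series. 20 uM Triacsin C defined 100% inhibition.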
Potency is the fitted concentration of half-maximal effect.

Structure (SMILES) | outcome | cell number change [%] | lipid storage change, negative = inhibition | Potency
Cc1ccc(S(=O)(=O)CC(=O)N2CCCC2)cc1 | – | -4.5 | 0.497% (inactive) | –
O=C(O)CN(c1ccccc1)C1SC(=O)NC1=O (centres undefined) | – | -8.43 | – | 7.31 µM (active)
Cc1nn(CC(=O)NCCc2ccc(Cl)cc2)c(=O)c2cccn12 | inactive | 14.2 | – | –
CCOc1ccc(/C=C2/Sc3ccc(C(=O)N4CCOCC4)cc3N(C)C2=O)cc1OC | – | -3.07 | – | 20.6 µM (active)
Nc1nc(SCc2ccccc2Cl)nc2nc3c(cc12)CCCC3 | inactive | -12.1 | – | –
CCC(=O)c1ccc(NC(C)=O)cc1O | – | -16.5 | -9.98% (inactive) | –
CCSc1nnc2nc3[nH]c4c(C)cccc4c3nn12 | inactive | 0.802 | – | –
CC(=O)N(CCC(c1ccco1)C(C)C)Cc1ccc(OC(C)C)cc1 (centres undefined) | – | -2.37 | -3.84% (inactive) | –
CN1CCN(C(=O)c2cc(Cl)ccc2NC(=O)c2ccc(Cl)cc2Cl)CC1 | inactive | – | – | –
CCOc1ccccc1N(CC(=O)NCc1ccco1)C(=O)CCC(=O)Nc1nccs1 | – | -1.71 | – | 2.59 µM (active)
Cc1nn(CCCC(=O)NCc2ccco2)c(=O)c2nn(-c3ccccc3)c(C)c12 | – | – | 15.5% (inactive) | –
CC(C(=O)N1CCc2ccccc21)N1CCN(c2ccccn2)CC1 (centres undefined) | – | 18 | – | 23.1 µM (active)
S=c1nc(C2CC2)n(-c2ccccc2)[nH]1 | – | 6.79 | -13.7% (inactive) | –
CCOC(=O)COc1ccc(Br)cc1/C=C\c1[nH]c(=O)[nH]c(=O)c1[N+](=O)[O-] | – | -21.8 | – | 20.6 µM (active)
CCn1c(CSc2nc3ccccc3s2)nnc1SCC(=O)c1ccc(O)cc1O | inactive | -7.44 | – | –
Cc1cccc(CN2CCC(C(=O)Nc3cccc(-c4cccc(F)c4)c3)CC2)n1 | – | – | -11.7% (inactive) | –
CCCCCC(=O)Nc1cc(S(=O)(=O)N2CCCCC2)ccc1N1CCOCC1 | – | -1.56 | -20.9% (inactive) | –
Cc1cc[n+](C2=C([O-])c3ccccc3C(=O)/C2=N\S(=O)(=O)c2cccs2)cc1C | – | -25.5 | – | 8.2 µM (active)
COc1cc2ccccc2cc1C(=O)NC(=S)Nc1cc(C(=O)O)ccc1C | – | -26.2 | -1.68% (inactive) | –
Cc1cc(OCCCC(=O)Nc2cccc(-n3cnnn3)c2)ccc1Cl | – | 3.23 | – | 3.26 µM (active)
Cn1nnnc1SCC(=O)Nc1ccccc1Br | – | -3.35 | -11.7% (inactive) | –
Cc1ccccc1Nc1nccc(N(C)C)c1C#N | – | -17.6 | -15.1% (inactive) | –

Structure (SMILES) | outcome | cell number change [%] | lipid storage change, negative = inhibition | Potency
Cc1nc2ccccc2c(=O)n1/N=C/c1ccccc1O | inactive | 14.5 | – | –
O=C(NNC1CC(=O)N(c2ccc(Cl)cc2)C1=O)c1ccccn1 (centres undefined) | – | 6.05 | -2.98% (inactive) | –
CC(=O)Oc1ccccc1N(C(C)=O)S(=O)(=O)c1ccc(C)cc1 | – | -8.62 | 6.21% (inactive) | –
O=C(c1ccc(Cl)cc1)N1CCN(c2ccc(F)cc2)CC1 | – | -2.3 | 8.11% (inactive) | –
COc1cccc(CNC(=O)COc2cccc3c2OC(C)(C)C3)c1 | inactive | – | – | –
O=[N+]([O-])c1cccc(-c2ccc(C(=S)N3CCOCC3)o2)c1 | – | 15.8 | -17.7% (inactive) | –
COc1ccccc1N1CCN(CC(C)N(C(=O)C2CCCCC2)c2ccccn2)CC1 (centres undefined) | – | 9.42 | 12.2% (inactive) | –
Cc1ccc(-c2nnc(SCC(=O)Nc3ccc(N4CCOCC4)cc3)o2)cc1 | – | -5.45 | 13.5% (inactive) | –
CCOc1ccc(NC(=O)COc2ccc3c(c2)CCC3)cc1OC | – | -12.3 | 0.757% (inactive) | –
CC(NS(=O)(=O)c1ccc(CCC(=O)NCc2cccnc2)cc1)c1ccccc1 (centres undefined) | inactive | -3.81 | – | –
CCn1c(C)[n+](CC)c2ccc(S(=O)(=O)N(C)C)cc21 | – | 4.86 | 2.28% (inactive) | –
Cc1cc(C)cc(NC(=O)CSc2ncc(S(=O)(=O)c3ccccc3)c(=O)[nH]2)c1 | – | 4.62 | 6.14% (inactive) | –
Cc1cc(C)nc(Sc2ccc([N+](=O)[O-])cc2[N+](=O)[O-])n1 | – | -6.83 | – | 16.4 µM (active)
O=[N+]([O-])c1ccc2c3n([n+]([O-])c2c1)CCN=C3c1ccc(Cl)cc1 | – | 12.6 | 8.37% (inactive) | –
CCCCC[C@H](O)/C=C/[C@H]1C=CC(=O)[C@@H]1C/C=C\CCCC(=O)O | – | 10.2 | -2.66% (inactive) | –
O=C(Nc1nc2c(F)cc(F)cc2s1)C1CCN(C(=O)c2ccc(F)cc2)CC1 | – | 13.4 | 25.4% (inactive) | –
O=C(CN1C(=O)c2cccnc2Oc2ccc(Cl)cc21)Nc1ccccc1F | – | -28 | -6.56% (inactive) | –
CCc1nnc(NC(=O)Cc2ccc(OC)c(OC)c2)s1 | – | 9.15 | -9.59% (inactive) | –
CC(=O)NCCC(=O)Nc1ncc(S(=O)(=O)c2ccc([N+](=O)[O-])cc2)s1 | – | 18.8 | 17.1% (inactive) | –
Cc1cccc(NC(=S)N(CCc2ccncc2)C(C)C)c1C | inactive | -1.71 | – | –
COc1cc(CC(=O)OCC(=O)Nc2ccc(S(=O)(=O)N3CCCC3)cc2)cc(OC)c1OC | inactive | -19.3 | – | –
Nc1c(O)ccc2c1C(=O)c1ccccc1C2=O | – | -17.1 | -9.3% (inactive) | –
